A short description of experiment [1]: qHTS assay for identifying genotoxic compounds that show differential cytotoxicity against isogenic chicken DT40 cell lines with known DNA damage response pathways - wild type cell line (AID 743012). Note: nearly all actives have a fitted effect of over 60% in size. Note: potency is the fitted concentration of half-maximal effect. An outline of the steps: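 Luminescent ATP viability signal (CellTiter-Glo, 30 min RT) recorded after wild type DT40 cells were incubated with compounds for 40 h at 37 C/5% CO2.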
(Quantitative high-throughput screening tests each substance at several concentrations.)

Experiment [2] in a line: qHTS assay for identifying genotoxic compounds that show differential cytotoxicity against isogenic chicken DT40 cell lines with known DNA damage response pathways - Rad54/Ku70 mutant cell line (AID 743015). Note: nearly all actives have a fitted effect of over 60% in size. Note: potency is the fitted concentration of half-maximal effect.
Experiment [3] in a line: qHTS assay to identify small molecule antagonists of the androgen receptor (AR) signaling pathway - cell viability counter screen (AID 743033; note: nearly all actives have a fitted effect of over 45% in size; note: potency is the fitted concentration of half-maximal effect).
The nature of experiment [4]: qHTS assay to identify small molecule antagonists of the androgen receptor (AR) signaling pathway using the MDA cell line - cell viability counter screen (AID 743041; note: nearly all actives have a fitted effect of over 45% in size; note: potency is the fitted concentration of half-maximal effect). The essentials:
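Using the breast carcinoma line MDA-kb2 AR-luc, test chemicals were co-incubated with R1881 for 16 h; CellTiter-Fluor reagent, added at 15.5 h, provided a fluorescence measure of live cells.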

Experiment [5] in a line: qHTS assay to identify small molecule antagonists of the thyroid receptor (TR) signaling pathway - cell viability counter screen (AID 743064). Note: nearly all actives have a fitted effect of over 50% in size. Note: potency is the fitted concentration of half-maximal effect. An outline of the steps: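 Counter screen for cytotoxicity: compound plus T3 (1 nM final) on GH3.TRE-Luc cells, 23.5 h at 37 °C, then fluorescence viability readout with CellTiter-Fluor.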
Experiment [6] has as its target Estrogen receptor (Homo sapiens) (UniProt P03372). As to the kind of experiment: qHTS assay to identify small molecule antagonists of the estrogen receptor alpha (ER-alpha) signaling pathway (AID 743069; active = well fitted curve in the direction sought with a large enough effect in the signal ratio in the repeat runs, not every such curve was filed as active; inconclusive = weak or mixed curves, or effect the other way; inactive = no such curve, though single readings can be large or run the other way; the % refers to the signal ratio; note: potency is the fitted concentration of half-maximal effect). The essentials:
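Fluorescence intensity from a beta-lactamase FRET substrate served as the read-out. Cells: HEK293 with stably integrated ER-alpha-UAS-bla reporter. Agonist 17beta-estradiol was co-added with compounds; incubation 18 hr at 37C, substrate 2 hr at room temperature.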

Experiment [7] in a line: qHTS assay to identify small molecule antagonists of the estrogen receptor alpha (ER-alpha) signaling pathway - cell viability counter screen (AID 743074; calls by dose curve; note: nearly all actives have a fitted effect of over 45% in size).
Experiment [8] in a line: qHTS assay to identify small molecule antagonists of the estrogen receptor alpha (ER-alpha) signaling pathway using the BG1 cell line (AID 743080; calls by dose curve;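 note: BG1 cells stimulated with 17beta-estradiol alongside compound; potency is the fitted concentration of half-maximal effect; nearly all actives have a fitted effect of over 25% in size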). An outline of the steps:
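Luminescence from a 4×ERE-luciferase reporter in BG1-Luc-4E2 cells served as read-out. Cells, pre-cultured 5 days in stripped-serum phenol-red-free medium, were exposed to compound with 17beta-estradiol co-stimulation for 21.5 h at 37 C.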

Experiment [9] is described as follows: qHTS assay to identify small molecule antagonists of the estrogen receptor alpha (ER-alpha) signaling pathway using the BG1 cell line - cell viability counter screen (AID 743081).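 Note: compound given together with 17beta-estradiol as the ER stimulus; nearly all actives have a fitted effect of over 45% in size.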
The target of another experiment is Aromatase (Homo sapiens) (UniProt P11511). As to the kind of experiment: qHTS assay to identify aromatase inhibitors (AID 743083). Note: nearly all actives have a fitted effect of over 55% in size. Note: potency is the fitted concentration of half-maximal effect.
Sequence of Aromatase (Homo sapiens) (P11511 whole entry, looked up): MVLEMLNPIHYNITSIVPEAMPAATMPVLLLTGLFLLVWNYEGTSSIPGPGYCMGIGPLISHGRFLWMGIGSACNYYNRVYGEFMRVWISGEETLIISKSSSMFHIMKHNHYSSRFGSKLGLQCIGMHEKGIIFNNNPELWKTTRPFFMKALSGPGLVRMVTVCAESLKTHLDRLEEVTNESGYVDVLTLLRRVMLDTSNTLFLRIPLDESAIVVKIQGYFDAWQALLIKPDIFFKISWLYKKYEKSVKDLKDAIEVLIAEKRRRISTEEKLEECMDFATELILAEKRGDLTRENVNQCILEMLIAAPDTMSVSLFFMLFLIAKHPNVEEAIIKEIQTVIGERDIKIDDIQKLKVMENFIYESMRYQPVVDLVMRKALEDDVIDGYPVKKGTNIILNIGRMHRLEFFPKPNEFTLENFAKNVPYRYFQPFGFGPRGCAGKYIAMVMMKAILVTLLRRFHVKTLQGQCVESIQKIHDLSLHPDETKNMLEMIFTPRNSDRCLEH
The subject of experiment [10] is thyroid hormone receptor (rat, GH3 cells). Put plainly: qHTS assay to identify small molecule agonists of the thyroid receptor (TR) signaling pathway (AID 743066; calls by dose curve).
Experiment [11] is described as follows: qHTS assay to identify small molecule antagonists of the thyroid receptor (TR) signaling pathway (AID 743065). Note: nearly all actives have a fitted effect of over 55% in size. Note: potency is the fitted concentration of half-maximal effect. The essentials: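 Antagonism measured as loss of luciferase signal in GH3 cells stably carrying a TRE-luciferase reporter, co-treated with compound and T3 (1 nM final) for 23.5 h at 37 C. Viability was read in the same well by CellTiter-Fluor.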
Experiment [12] is described as follows: qHTS assay for identifying genotoxic compounds that show differential cytotoxicity against isogenic chicken DT40 cell lines with known DNA damage response pathways - Rev3 mutant cell line (AID 743014). Note: nearly all actives have a fitted effect of over 55% in size. Note: potency is the fitted concentration of half-maximal effect.
Experiment [13] addresses Androgen receptor (Homo sapiens) (UniProt P10275). As to the kind of experiment: qHTS assay to identify small molecule agonists of the androgen receptor (AR) signaling pathway using the MDA cell line (AID 743040; note: nearly all actives have a fitted effect of over 20% in size; note: potency is the fitted concentration of half-maximal effect). An outline of the steps: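 Stable MMTV-luciferase reporter in MDA-kb2 cells; note the promoter carries GR as well as AR response elements. 16 h compound treatment, 37C, 0% CO2; ONE-Glo luminescence endpoint.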

Experiment [14] shares this target. As to the kind of experiment: qHTS assay to identify small molecule antagonists of the androgen receptor (AR) signaling pathway using the MDA cell line (AID 743042; note: nearly all actives have a fitted effect of over 55% in size; note: potency is the fitted concentration of half-maximal effect). An outline of the steps:
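Antagonist mode: compounds plus R1881 agonist added to MDA-kb2 AR-luc cells, incubated 16 h at 37C. Luciferase reporter luminescence quantified, with multiplexed CellTiter-Fluor readout for cell viability.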

Experiment [15] has as its target Estrogen receptor (Homo sapiens) (UniProt P03372). As to the kind of experiment: qHTS assay to identify small molecule agonists of the estrogen receptor alpha (ER-alpha) signaling pathway using the BG1 cell line (AID 743079). Note: potency is the fitted concentration of half-maximal effect; nearly all actives have a fitted effect of over 20% in size. The following applies: BG1Luc4E2 cells, ERE-luciferase agonist, 22 h; activation: at 70.3 µM (top of the series).
For experiment [16], the target named is Androgen receptor (Homo sapiens) (UniProt P10275). As to the kind of experiment: qHTS assay to identify small molecule antagonists of the androgen receptor (AR) signaling pathway (AID 743035; active = well fitted inhibition curve with a large enough effect in the signal ratio in the repeat runs, not every such curve was filed as active; inconclusive = weak or mixed curves, or effect the other way; inactive = no such curve, though single readings can be large or run the other way; the % refers to the signal ratio; note: potency is the fitted concentration of half-maximal effect). The essentials:
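Quantitative HTS of the Tox21 10K library used HEK293 AR-UAS-bla cells stimulated with R1881 alongside compound for 16 h at 37C, followed by beta-lactamase FRET detection (LiveBLAzer B/G, 2 h, RT).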

Experiment [17] addresses Estrogen receptor (Homo sapiens) (UniProt P03372). Put plainly: qHTS assay to identify small molecule agonists of the estrogen receptor alpha (ER-alpha) signaling pathway (AID 743075; calls by dose curve).

Unmarked numbers belong to inactive results. Activity calls are given as the source filed them. Unless noted, calls come from the whole dose curve; as a rule, active = well fitted curve in the direction sought with a large enough effect in the repeat runs; inconclusive = weak or mixed curves; inactive = no such curve, though single readings can be large; an effect the other way counts as inactive or inconclusive.

Sequence of Androgen receptor (Homo sapiens) (P10275 whole entry, looked up): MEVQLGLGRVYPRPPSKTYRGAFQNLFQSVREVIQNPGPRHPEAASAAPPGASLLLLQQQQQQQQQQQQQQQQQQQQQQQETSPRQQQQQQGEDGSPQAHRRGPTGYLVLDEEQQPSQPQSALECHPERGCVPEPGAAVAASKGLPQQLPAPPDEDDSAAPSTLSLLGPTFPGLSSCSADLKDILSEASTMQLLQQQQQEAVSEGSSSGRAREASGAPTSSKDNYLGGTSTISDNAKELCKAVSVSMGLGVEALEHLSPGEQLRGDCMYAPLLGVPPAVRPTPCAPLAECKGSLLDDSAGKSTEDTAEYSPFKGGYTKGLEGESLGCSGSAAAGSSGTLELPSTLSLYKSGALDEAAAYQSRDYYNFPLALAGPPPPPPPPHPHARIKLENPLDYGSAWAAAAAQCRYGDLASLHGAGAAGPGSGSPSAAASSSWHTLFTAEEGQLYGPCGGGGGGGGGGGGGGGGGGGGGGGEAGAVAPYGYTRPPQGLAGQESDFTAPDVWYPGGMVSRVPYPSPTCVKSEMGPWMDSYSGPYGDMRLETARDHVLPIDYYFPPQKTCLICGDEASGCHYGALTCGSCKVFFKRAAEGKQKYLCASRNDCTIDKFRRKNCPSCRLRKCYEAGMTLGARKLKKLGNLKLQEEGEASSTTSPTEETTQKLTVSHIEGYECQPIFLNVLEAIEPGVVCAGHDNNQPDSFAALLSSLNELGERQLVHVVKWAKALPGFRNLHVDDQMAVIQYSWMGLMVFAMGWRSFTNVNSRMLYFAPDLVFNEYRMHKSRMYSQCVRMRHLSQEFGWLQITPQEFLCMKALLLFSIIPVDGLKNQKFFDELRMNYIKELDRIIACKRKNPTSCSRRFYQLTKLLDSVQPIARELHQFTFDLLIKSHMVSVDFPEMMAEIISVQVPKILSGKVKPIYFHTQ
Sequence of Estrogen receptor (Homo sapiens) (P03372 whole entry, looked up): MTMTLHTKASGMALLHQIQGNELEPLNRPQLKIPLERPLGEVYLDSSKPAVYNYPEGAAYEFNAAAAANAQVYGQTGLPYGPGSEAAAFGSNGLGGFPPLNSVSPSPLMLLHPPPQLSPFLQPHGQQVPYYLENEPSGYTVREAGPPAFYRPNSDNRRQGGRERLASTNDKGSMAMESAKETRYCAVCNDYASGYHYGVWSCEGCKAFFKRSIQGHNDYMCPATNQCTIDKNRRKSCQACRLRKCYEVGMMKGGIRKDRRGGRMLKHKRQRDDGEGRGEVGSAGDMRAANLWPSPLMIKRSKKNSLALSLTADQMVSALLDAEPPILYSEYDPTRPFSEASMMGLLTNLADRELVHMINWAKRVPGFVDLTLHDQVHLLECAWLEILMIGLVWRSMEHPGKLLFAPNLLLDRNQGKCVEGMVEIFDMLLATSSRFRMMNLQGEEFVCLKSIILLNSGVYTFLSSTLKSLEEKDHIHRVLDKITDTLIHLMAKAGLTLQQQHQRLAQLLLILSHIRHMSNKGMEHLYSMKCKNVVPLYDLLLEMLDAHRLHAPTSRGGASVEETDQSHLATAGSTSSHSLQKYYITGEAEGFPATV

With `Cc1nccn1-c1ccc(Sc2cccc(C3(C(N)=O)CCOCC3)c2)cc1`, the Potency in [1] is 0.77 µM (active); in experiment [2], 1.37 µM (active); in [3] it was 4.9 µM (active); in experiment [4], 15.4 µM (active); in experiment [5] it was 27.3 µM (active); in experiment [6], 0.275 µM [inconclusive] (active). Moreover, the results for the Potency (in experiment [8]; in the experiment with Aromatase (Homo sapiens)) were 1.93 µM (active) and 54.5 µM (active), respectively. For the same compound, the Potency result in experiment [7] and in [9] was “inactive” throughout.
Consider `C[C@@H]1C[C@H]2[C@@H]3CCC4=CC(=O)C=C[C@]4(C)[C@@]3(F)[C@@H](O)C[C@]2(C)[C@H]1C(=O)CO`, for which the Potency in [1] was 13.3 µM (active); in experiment [2], 26.6 µM (active). Moreover, the Potency entry (in experiment [3]; in experiment [4]; in [5]; in experiment [7]; in experiment [9]; in the experiment with Aromatase (Homo sapiens)) was “inactive” in each case. For the same compound, the outcome in experiment [10] was inactive.
Take `Nc1nccs1`: the Potency result in [1], in experiment [2], in experiment [3], in experiment [4], in experiment [5] and in experiment [11] was “inactive” each time. The Potency result (in [7]; in [9]; with Aromatase (Homo sapiens)) was “inactive” each time. The outcome in experiment [10] was inactive.
In the case of `COC(=O)Nc1nc2ccc(C(=O)c3cccs3)cc2[nH]1`, the Potency in experiment [1] was 0.15 µM (active); in experiment [12], 0.211 µM (active); in experiment [2], 0.237 µM (active); in experiment [5], 0.266 µM (active); in [11], 0.237 µM (active). Besides, the Potency result (in experiment [4]; in experiment [9]; with Aromatase (Homo sapiens)) was “inactive” throughout. For the same compound, in [10], the result was inactive.
Take `COCc1c(C(C)C)nc(C(C)C)c(/C=C/[C@@H](O)C[C@@H](O)CC(=O)O)c1-c1ccc(F)cc1`: the Potency in [1] was 0.075 µM (active); in experiment [12], 0.0133 µM (active); in experiment [2], 0.298 µM (active); in [13] it was 13.3 µM (active); in experiment [11] it was 11.9 µM (active); in experiment [15], 11.9 µM (active). The Potency entry in experiment [4], in experiment [14], in experiment [7] and in experiment [9] was “inactive” each time. Moreover, in [10], the outcome was inactive.
`COc1cc2c(cc1OC)-c1cc(=Nc3c(C)cc(C)cc3C)n(C)c(=O)n1CC2`: the Potency in experiment [1] is 2.66 µM (active); in experiment [12], 4.22 µM (active); in experiment [2], 6.68 µM (active); in experiment [16], 19 µM (active); in experiment [14], 29.8 µM (active); in experiment [5], 21.1 µM (active). Further, the Potency was 18.8 µM (active) in experiment [11] and 26.6 µM (active) with Aromatase (Homo sapiens). For the same compound, the Potency entry in experiment [13] and in [17] was “inactive” each time.
Take `CC(=O)OCC(=O)[C@@]12OC(C)(C)O[C@@H]1C[C@H]1[C@@H]3C[C@H](F)C4=CC(=O)C=C[C@]4(C)[C@@]3(F)[C@@H](O)C[C@@]12C`: the Potency result (in [1]; in experiment [12]; in experiment [2]; in experiment [7]; in [9]; in the experiment with Aromatase (Homo sapiens)) was “inactive” each time.
Turning to `NC(=O)N(O)[C@@H]1C=C[C@H](Oc2cccc(Oc3ccc(F)cc3)c2)C1`, the Potency in experiment [1] is 54.5 µM (active); in experiment [12], 61.1 µM (active); in [2] it was 54.5 µM (active); in experiment [11], 68.6 µM (active); in [15], 13.7 µM (active); in [8] it was 77 µM (active). Besides, the Potency result in experiment [4], in [5], in [6], in experiment [7], in [17] and in experiment [9] was “inactive” in each case.
Regarding `Cc1cnc(C)c(C)n1`, the Potency result in experiment [1], in experiment [3], in experiment [4], in experiment [11], in [7] and in [9] was “inactive” throughout. The Potency result with Aromatase (Homo sapiens) was “inactive”. Further, the result in [10] was inactive.
`CC1=C(/C=C/C(C)=C\C=C\C(C)=C\C(=O)O)C(C)(C)CCC1`: the Potency in [1] was 34.4 µM (active); in [8], 0.243 µM (active). Also, the Potency entry (in experiment [3]; in experiment [4]; in [7]; in [17]; in experiment [9]; with Aromatase (Homo sapiens)) was “inactive” throughout.

The values above are taken from PubChem BioAssay (Tox21).
